Drawing on PubChem BioAssay (Tox21), this text covers Potency for eight compounds.

Test [1] is described as follows: Nuclear factor erythroid 2-related factor 2/antioxidant responsive element (Nrf2/ARE) small molecule agonists: qHTS cell viability counter screen in human keratinocytes (AID 1919968; active = well fitted curve in the direction sought with a large enough effect in the repeat runs; an effect the other way counts as inactive or inconclusive; also: nearly all actives have a fitted effect of over 55% in size). The procedure, abridged: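 Stably transfected HaCaT (KeratinoSens), 1,500/well. Test agents in DMSO were applied for 23 h, 37 C/5% CO2. CellTiter-Fluor was incubated 1 h before the fluorescence read.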
A general note: qHTS replaces the single test concentration by a dilution series.

A short description of test [2]: Nuclear factor erythroid 2-related factor 2/antioxidant responsive element (Nrf2/ARE) small molecule agonists: luciferase reporter gene qHTS assay in human keratinocytes (AID 1919969). Also: nearly all actives have a fitted effect of over 35% in size. Also: potency is read from the fitted curve at half-maximal effect.
In test [3] the target is Gonadotropin-releasing hormone receptor (Homo sapiens) (UniProt P30968). Put plainly: Human gonadotropin-releasing hormone receptor (GnRHR) small molecule agonists, calcium flux assay in GnRHR-HEK293 cells (AID 1920063). Also: nearly all actives have a fitted effect of over 35% in size. In a few lines:
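Stable human GnRHR HEK293 line. 18 h plating, then calcium dye for 1 h at 37 C. Agonist-mode compound addition from DMSO stocks; fluorescence monitored 3 min.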
A general note: Calcium assays in cells follow changes in intracellular calcium, usually with a dye or a luminescent sensor.

The target of test [4] is KiSS-1 receptor (Homo sapiens) (UniProt Q969F8). Put plainly: Human kisspeptin (KISS1R) small molecule agonists, calcium flux assay in KISS1R-HEK293 cells (AID 1920064; active = well fitted curve in the direction sought with a large enough effect in the repeat runs; an effect the other way counts as inactive or inconclusive). The procedure, abridged:
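After overnight (18 h) culture at 37 C/5% CO2, human KISS1R-HEK293 cells received calcium dye for 1 h, then test compound; emission at 540 nm (excitation 480 nm) was tracked for 3 min.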

The nature of test [5]: G protein-coupled receptor (GPCR) small molecule agonists, calcium flux assay: HEK293 wild type cell line counter screen (AID 1920065). In a few lines:
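Following 18 h incubation at 37 C/5% CO2, plates got calcium dye for 1 h; compounds, ATP or DMSO were then pinned in and fluorescence followed kinetically (480/540 nm).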

Test [6] in a line: p53 small molecule agonists, cell-based qHTS assay with human liver microsomes (AID 1963577).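 Also: p53 response element beta-lactamase reporter cells with liver microsomes plus NADPH.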 In a few lines: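 Reporter activation was measured by LiveBLAzer fluorescence intensity in p53RE-bla cells, which had been exposed to compounds for 16 h at 37 C alongside 0.5 mg/mL human liver microsomes and 0.5 mg/mL NADPH (final concentrations).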
The nature of test [7]: p53 small molecule agonists, cell-based qHTS assay with rat liver microsomes (AID 1963578). The procedure, abridged:
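Compound in DMSO added to p53RE-bla cells 5 h post-plating; rat microsomes/NADPH 0.5 mg/mL final; 16 h, 37 C; LiveBLAzer 2 h RT.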

Test [8] in a line: p53 small molecule agonists, cell-based qHTS assay with human liver microsomes: qHTS cell viability counter screen (AID 1963579). Also: nearly all actives have a fitted effect of over 45% in size. The procedure, abridged:
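HLM-supplemented (0.5 mg/mL final) and NADPH-supplemented (0.5 mg/mL final) p53RE-bla cultures, 4,000 cells per well, were dosed with compounds in DMSO for 16 h at 37 C; luminescent ATP detection (CellTiter-Glo, 30 min, room temperature) quantified surviving cells.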

Test [9] in a line: p53 small molecule agonists, cell-based qHTS assay with rat liver microsomes: qHTS cell viability counter screen (AID 1963580). Also: nearly all actives have a fitted effect of over 45% in size. In a few lines:
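Cytotoxicity counter screen: intracellular ATP measured by CellTiter-Glo luminescence in the same wells as the beta-lactamase reporter read, on HCT-116 p53RE-bla cells exposed 16 h at 37 C to compounds with rat liver microsomes and NADPH, each 0.5 mg/mL final.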

The nature of test [10]: p53 small molecule agonists, cell-based qHTS assay: qHTS cell viability counter screen (AID 1963581). Also: nearly all actives have a fitted effect of over 45% in size. In a few lines: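 qHTS counter screen: 16 h compound exposure at 37 C of p53RE-bla HCT-116 cells (4,000 per well, seeded 5 h prior), cell viability by ATP luminescence.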
A short description of test [11]: p53 small molecule agonists, cell-based qHTS assay (AID 1963582; active = well fitted activation curve with a large enough effect in the signal ratio in the repeat runs, not every such curve was filed as active; the % refers to the signal ratio). In a few lines: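 Measured: fluorescence from cleaved LiveBLAzer substrate. System: p53RE-bla cells, 16 h compound treatment at 37 C, 2 h substrate step at room temperature.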
In test [12] the target is 5-hydroxytryptamine receptor 2A (Homo sapiens) (UniProt P28223). Kind of test: 5-hydroxytryptamine receptor 2A (HTR2A) small molecule antagonists, cell-based qHTS assay (AID 1963586). Also: nearly all actives have a fitted effect of over 45% in size. The procedure, abridged: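 CHO cells stably expressing human HTR2A were plated for 18 h at 37 C, then loaded with calcium dye for 1 h. Compounds were preincubated 5 min at room temperature before DOI (4 nM solution) was added. Kinetic fluorescence was read for 3 min.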
Sequence of 5-hydroxytryptamine receptor 2A (Homo sapiens) (P28223 whole entry, looked up): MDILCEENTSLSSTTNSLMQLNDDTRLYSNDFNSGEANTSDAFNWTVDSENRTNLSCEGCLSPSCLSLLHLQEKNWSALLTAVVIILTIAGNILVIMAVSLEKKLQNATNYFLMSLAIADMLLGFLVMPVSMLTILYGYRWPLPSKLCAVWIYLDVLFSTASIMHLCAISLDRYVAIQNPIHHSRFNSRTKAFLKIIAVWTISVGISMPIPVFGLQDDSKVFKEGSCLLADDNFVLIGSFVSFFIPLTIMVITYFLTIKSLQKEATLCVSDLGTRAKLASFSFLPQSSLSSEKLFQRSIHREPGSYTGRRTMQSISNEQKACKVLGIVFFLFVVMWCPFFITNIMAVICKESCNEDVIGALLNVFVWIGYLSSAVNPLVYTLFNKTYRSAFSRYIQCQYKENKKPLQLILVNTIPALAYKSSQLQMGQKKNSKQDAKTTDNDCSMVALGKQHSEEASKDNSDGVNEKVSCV

For test [13] the target is unchanged. Put plainly: 5-hydroxytryptamine receptor 2A (HTR2A) small molecule agonists, cell-based qHTS assay (AID 1963587). Also: nearly all actives have a fitted effect of over 30% in size. In a few lines:
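CHO cells stably expressing human HTR2A, plated 18 h, loaded with calcium dye 1 h at 37 C. Agonist mode: compounds added and intracellular calcium fluorescence recorded kinetically for 2 min at 1 sec intervals.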

Test [14] concerns the target Muscarinic acetylcholine receptor M1 (Homo sapiens) (UniProt P11229). Kind of test: Cholinergic receptor muscarinic 1 (CHRM1) small molecule antagonists, cell-based qHTS assay (AID 1963588). Also: nearly all actives have a fitted effect of over 40% in size. The procedure, abridged: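 Compounds were tested at 15 concentrations in three independent runs. Dye-loaded CHRM1-CHO cells were exposed 5 min at room temperature before stimulation by acetylcholine added at 50nM. Intracellular calcium was read kinetically on FDSS for 3 min.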

Test [15] is described as follows: cAMP Responsive Elements (CRE) small molecule antagonists, cell-based qHTS assay (AID 1963591; active = well fitted inhibition curve with a large enough effect in the signal ratio in the repeat runs, not every such curve was filed as active; the % refers to the signal ratio). In a few lines:
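Reporter line CRE-bla HEK 293T in dialyzed-FBS DMEM; cells preincubated 18 h, treated 3 h with compound plus NKH477 (0.25 uM final); LiveBLAzer FRET, 2 h RT.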

For test [16], the target named is Beta-2 adrenergic receptor (Homo sapiens) (UniProt P07550). Put plainly: Adrenergic beta2 receptor (ADRB2) small molecule antagonists, cell-based qHTS assay (AID 1963592). Also: series mostly up to about 92 µM; nearly all actives have a fitted effect of over 50% in size. In a few lines: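 Assay format: CHO-ADRB2 cells, 18-20hr seeding at 37C/5% CO2, then compound plus 1nM isoproterenol agonist mix for 0.5hr RT. Homogeneous time-resolved fluorescence cAMP detection after 1hr, expressed as 665/615 nm ratio.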
Sequence of Beta-2 adrenergic receptor (Homo sapiens) (P07550 whole entry, looked up): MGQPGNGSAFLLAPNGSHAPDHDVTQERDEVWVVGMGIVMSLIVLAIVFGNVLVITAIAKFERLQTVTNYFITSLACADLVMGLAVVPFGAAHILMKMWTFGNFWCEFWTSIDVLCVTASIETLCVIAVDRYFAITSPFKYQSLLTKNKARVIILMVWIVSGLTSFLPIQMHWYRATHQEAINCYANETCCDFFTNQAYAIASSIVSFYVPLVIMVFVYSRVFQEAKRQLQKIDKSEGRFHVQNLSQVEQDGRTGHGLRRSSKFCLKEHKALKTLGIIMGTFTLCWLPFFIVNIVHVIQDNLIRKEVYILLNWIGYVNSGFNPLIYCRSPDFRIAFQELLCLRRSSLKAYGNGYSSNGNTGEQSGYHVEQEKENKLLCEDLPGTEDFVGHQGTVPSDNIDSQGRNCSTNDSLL

The target is the same in test [17]. Put plainly: Adrenergic beta2 receptor (ADRB2) small molecule agonists, cell-based qHTS assay (AID 1963593).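 Also: CHO cells stably overexpressing human ADRB2.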 The procedure, abridged:
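CHO cells stably over-expressing ADRB2 were plated overnight at 37C, then dosed with compounds plus a stimulation mix containing 100uM IBMX and 25uM Ro-20-1724 for 0.5hr at room temperature. cAMP was measured by HTRF competition, 1hr.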

The target in test [18] is D(2) dopamine receptor (Homo sapiens) (UniProt P14416). Put plainly: Dopamine D2 receptor (DRD2) small molecule agonists, cell-based qHTS assay (AID 1963594). Also: nearly all actives have a fitted effect of over 35% in size. In a few lines:
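HEK293 cells stably expressing human DRD2, pre-treated with PDE inhibitor Ro20-1724 (0.1 mM final) and compound 10 min at room temperature, then stimulated with NKH477 (200nM […]) for 30 min. cAMP read by HTRF (665/620 nm).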

The target is the same in test [19]. Put plainly: Dopamine D2 receptor (DRD2) small molecule antagonists, cell-based qHTS assay (AID 1963595; active = well fitted inhibition curve with a large enough effect in the signal ratio in the repeat runs, with a control signal flat; the % refers to the signal ratio). In a few lines: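 Cells were plated and grown for 24 h at 37 °C. Ro20-1724 (0.1 mM final) went in first, then compound for 10 min. NKH477 (200 nM) with quinpirole (12 nM) followed for 30 min at RT, then HTRF detection reagents for 1 h.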
Test [20] in a line: cAMP Responsive Elements (CRE) small molecule agonists, cell-based qHTS assay (AID 1963590). The procedure, abridged: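 Test agents in DMSO were incubated 3 h at 37 C/5% CO2 with CRE-bla HEK 293T cells seeded 18 h earlier; LiveBLAzer B/G FRET substrate was added and read after 2 h at room temperature.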

Each structure is given as a SMILES string. Inconclusive results are not listed. A structure can be active in one record and inactive in another. Activity calls are given as the source filed them. Unless noted, calls follow the shape of the full dose curve.

Sequence of Gonadotropin-releasing hormone receptor (Homo sapiens) (P30968 whole entry, looked up): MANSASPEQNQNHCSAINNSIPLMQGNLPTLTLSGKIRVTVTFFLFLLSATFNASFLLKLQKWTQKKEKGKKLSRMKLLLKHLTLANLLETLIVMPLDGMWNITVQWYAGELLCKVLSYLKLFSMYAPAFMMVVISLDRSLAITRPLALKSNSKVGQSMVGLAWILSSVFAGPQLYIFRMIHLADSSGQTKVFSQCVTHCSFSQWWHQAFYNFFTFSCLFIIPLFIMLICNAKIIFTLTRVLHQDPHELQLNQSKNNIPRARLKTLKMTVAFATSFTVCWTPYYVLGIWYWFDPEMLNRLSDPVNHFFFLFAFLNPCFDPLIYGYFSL
Sequence of D(2) dopamine receptor (Homo sapiens) (P14416 whole entry, looked up): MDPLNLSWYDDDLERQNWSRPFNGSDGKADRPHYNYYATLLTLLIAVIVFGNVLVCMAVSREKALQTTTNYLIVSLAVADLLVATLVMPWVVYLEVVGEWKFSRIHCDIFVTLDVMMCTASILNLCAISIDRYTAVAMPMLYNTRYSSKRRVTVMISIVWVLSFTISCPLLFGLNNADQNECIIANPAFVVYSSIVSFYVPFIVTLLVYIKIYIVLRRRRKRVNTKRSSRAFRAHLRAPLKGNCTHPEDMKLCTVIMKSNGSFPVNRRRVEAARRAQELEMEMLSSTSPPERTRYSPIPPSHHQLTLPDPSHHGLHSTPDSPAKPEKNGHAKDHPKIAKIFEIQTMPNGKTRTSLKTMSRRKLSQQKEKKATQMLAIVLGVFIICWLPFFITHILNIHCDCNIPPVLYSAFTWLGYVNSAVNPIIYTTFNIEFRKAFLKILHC
Sequence of KiSS-1 receptor (Homo sapiens) (Q969F8 whole entry, looked up): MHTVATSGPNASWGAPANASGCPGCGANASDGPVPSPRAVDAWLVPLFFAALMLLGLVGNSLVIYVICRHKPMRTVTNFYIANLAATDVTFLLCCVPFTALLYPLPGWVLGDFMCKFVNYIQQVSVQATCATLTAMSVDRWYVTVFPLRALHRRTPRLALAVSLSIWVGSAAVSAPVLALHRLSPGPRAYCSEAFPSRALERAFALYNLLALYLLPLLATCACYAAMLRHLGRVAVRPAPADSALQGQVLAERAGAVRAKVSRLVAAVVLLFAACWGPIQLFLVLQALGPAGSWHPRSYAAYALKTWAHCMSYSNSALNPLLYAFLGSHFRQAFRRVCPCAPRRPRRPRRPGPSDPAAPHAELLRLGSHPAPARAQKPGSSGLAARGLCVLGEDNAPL
Sequence of Muscarinic acetylcholine receptor M1 (Homo sapiens) (P11229 whole entry, looked up): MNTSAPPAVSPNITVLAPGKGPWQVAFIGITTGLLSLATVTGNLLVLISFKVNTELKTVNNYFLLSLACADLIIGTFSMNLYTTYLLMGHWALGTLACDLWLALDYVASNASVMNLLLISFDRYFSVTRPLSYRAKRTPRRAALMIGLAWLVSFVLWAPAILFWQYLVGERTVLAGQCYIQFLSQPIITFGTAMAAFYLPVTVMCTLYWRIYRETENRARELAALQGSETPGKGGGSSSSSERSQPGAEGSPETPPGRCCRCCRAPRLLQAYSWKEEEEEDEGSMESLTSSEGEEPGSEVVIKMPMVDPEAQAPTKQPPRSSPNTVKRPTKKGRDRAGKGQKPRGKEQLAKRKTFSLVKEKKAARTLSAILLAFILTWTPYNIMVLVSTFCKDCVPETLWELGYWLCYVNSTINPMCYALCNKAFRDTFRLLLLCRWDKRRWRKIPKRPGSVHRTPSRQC

Take `CCCCN(CCCC)CCCC`: the Potency entry in test [1], in [2], in test [3], in test [4], in test [5] and in test [6] was “inactive” each time. Moreover, the Potency result in test [7], in [8], in test [9], in test [10], in test [11] and in test [12] was “inactive” throughout. In addition, the Potency result in [13], in test [14], in [15], in test [16], in test [17] and in [18] was “inactive” throughout. In addition, the Potency result in [19] is “inactive”.
In the case of `CC(C)OC(=O)COc1ccc(Cl)cc1Cl`, the Potency result in test [1], in [2], in test [3], in [4], in test [5] and in test [6] was “inactive” throughout. For the same compound, the Potency result in [7], in [8], in test [9], in [10], in test [11] and in [12] was “inactive” throughout. Besides, the Potency entry in [13], in test [14], in test [15], in test [16], in test [18] and in test [19] was “inactive” throughout.
Regarding `COC(=O)c1ccc(C)cc1`, the Potency entry in [1], in test [2], in test [3], in test [4], in test [5] and in [6] was “inactive” throughout. The Potency entry in test [7], in test [8], in test [9], in [10], in [11] and in test [12] was “inactive” throughout. Further, the Potency result in test [13], in [14], in [20], in test [16], in [18] and in [19] was “inactive” throughout.
In the case of `Cc1cc(CC(=O)O)n(C)c1C(=O)c1ccc(Cl)cc1`, the Potency entry in test [1], in test [2], in test [3], in test [4], in test [5] and in test [6] was “inactive” each time. Further, the Potency entry in test [7], in test [8], in [9], in [10], in test [11] and in test [12] was “inactive” in each case. Also, the Potency result in test [13], in test [14], in [16], in [18] and in test [19] was “inactive” in each case.
For the compound `OCC(O)CS` (stereo unspecified), the Potency entry in test [1], in test [2], in test [3], in test [4], in test [5] and in [6] was “inactive” each time. The Potency entry in [7], in test [8], in test [9], in [10], in test [11] and in [12] was “inactive” throughout. The Potency entry in [13], in [14], in test [15], in test [16], in test [17] and in [18] was “inactive” each time. For the same compound, the Potency result in test [19] is “inactive”.
`CC1(C)C(=O)N(Cl)C(=O)N1Cl`: the Potency entry in test [1], in test [2], in test [3], in test [4], in [5] and in [6] was “inactive” in each case. The Potency entry in test [7], in test [8], in test [9], in [10], in test [11] and in [12] was “inactive” each time. For the same compound, the Potency entry in test [13], in test [14], in [20], in test [15], in test [16] and in test [17] was “inactive” throughout. The Potency entry in test [18] and in test [19] was “inactive” in each case.
As for `O=c1c(O)c(-c2ccc(O)cc2)oc2cc(O)cc(O)c12`, the Potency result in test [1], in [3], in test [4], in test [5], in test [6] and in test [7] was “inactive” each time. Also, the Potency entry in [8], in test [9], in test [10], in test [11], in test [12] and in [13] was “inactive” throughout. Besides, the Potency result in test [14], in [16] and in test [18] was “inactive” in each case. In test [2], the Potency was 17.2 µM (active) and inactive.
Take `COCC(C)N` (stereo unspecified): the Potency entry in [1], in test [2], in test [3], in test [4], in test [5] and in test [6] was “inactive” each time. Besides, the Potency result in test [7], in [8], in [9], in test [10], in test [11] and in test [12] was “inactive” throughout. The Potency result in test [13], in test [14], in test [20], in test [16], in test [17] and in test [18] was “inactive” throughout. Besides, the Potency result in test [19] is “inactive”.
